Hits are enriched below; roughly 1.6% of the tested compounds scored in any of these assays.
KCNQ2 pot: potentiators of rat KCNQ2 potassium channel. B-score at 10 µM. AID 2239, 2010. 0.54% of 310,000 active. CHO-K1 KCNQ2, FluxOR thallium flux fluorescence; stronger effect = higher value. Potassium voltage-gated channel subfamily KQT member 2 (Rattus norvegicus), O88943;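 active means fluorescence ratio B-score at least 3 SD of library B-scores, with initial fluorescence B-score within 3 of them, cut at about 5.3 in these data; same plate scores as AID 2156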;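 further: B-score of peak minus minimum over baseline fluorescence ratio after K+ and Tl+ stimulus; positive B-score means potentiation of KCNQ2 with more thallium influx and brighter signal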
Target sequence (O88943 whole entry, looked up): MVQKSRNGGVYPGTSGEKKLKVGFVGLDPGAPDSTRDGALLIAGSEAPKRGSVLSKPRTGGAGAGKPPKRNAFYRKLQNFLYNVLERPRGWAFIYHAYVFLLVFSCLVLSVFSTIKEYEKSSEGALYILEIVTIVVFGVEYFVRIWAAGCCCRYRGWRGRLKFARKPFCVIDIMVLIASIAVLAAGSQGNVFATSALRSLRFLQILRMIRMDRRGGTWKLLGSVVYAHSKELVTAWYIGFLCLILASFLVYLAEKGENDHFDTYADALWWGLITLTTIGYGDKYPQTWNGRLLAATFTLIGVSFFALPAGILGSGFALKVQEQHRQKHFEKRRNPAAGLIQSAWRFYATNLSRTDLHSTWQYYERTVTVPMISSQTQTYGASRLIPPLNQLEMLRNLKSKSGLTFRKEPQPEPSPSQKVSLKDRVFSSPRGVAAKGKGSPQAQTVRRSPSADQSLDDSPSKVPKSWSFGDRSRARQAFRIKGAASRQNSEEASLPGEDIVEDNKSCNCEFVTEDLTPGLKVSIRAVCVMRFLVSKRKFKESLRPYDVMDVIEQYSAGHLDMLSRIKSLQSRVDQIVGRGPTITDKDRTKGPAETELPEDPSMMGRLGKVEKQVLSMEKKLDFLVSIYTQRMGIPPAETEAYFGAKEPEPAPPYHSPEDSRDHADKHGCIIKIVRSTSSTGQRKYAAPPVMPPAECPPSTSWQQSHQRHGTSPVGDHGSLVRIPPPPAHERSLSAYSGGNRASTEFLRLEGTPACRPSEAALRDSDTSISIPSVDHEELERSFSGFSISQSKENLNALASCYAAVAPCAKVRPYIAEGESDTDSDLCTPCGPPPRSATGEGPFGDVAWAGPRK
KCNQ2 inh: rat KCNQ2 potassium channel inhibitors, primary screen, cell-based, CHO-K1, FluxOR thallium flux, B-score; Potassium voltage-gated channel subfamily KQT member 2 (Rattus norvegicus), O88943; 20 min; stronger effect = lower value; B-score at 10 µM; 1.1% of 310,000 active; AID 2156, 2009;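 active means fluorescence ratio B-score at most minus 3 library SDs, with starting brightness B-score within 2 library SDs, cut at about -5.5 in these data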
Kir21 confirm: mouse Kir2.1 channel blockers, retest, confirmation, cell-based, FluxOR thallium flux, duplicate | shares compounds with KCNQ2 pot | Kir2.1-expressing cells, FluxOR thallium flux fluorescence; stronger effect = lower value | Tl flux remaining, % of negative control (stronger effect = lower value), % at 10 µM | 41% of 2,300 active | AID 2032, 2009;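 active means Primary-screen hit whose thallium flux fell at least 3 control SD below untreated wells in both duplicates, with normal baseline fluorescence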;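 further: 0% = blank wells without stimulus and 100% = stimulated no-compound controls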
HEK293 ctr: parental HEK293 activity in Kir2.1 inhibitor counter-screen; shares compounds with KCNQ2 pot; parental HEK293 cells, FluxOR thallium flux fluorescence; 0% = unstimulated blank wells; FluxOR signal as % of negative control (100 = no effect), % at 10 µM; 19% of 2,300 active;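 active means dye signal at least 3 control SD above or below untreated wells in both duplicates, raw fluorescence within 3, either direction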;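 further: percent is based on the flux ratio of peak minus minimum fluorescence over baseline F0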
CHO-K1 ctr: nonspecific thallium flux increase in parental CHO-K1, confirmation, counter-screen for KCNQ2 potentiator project, cell-based, FluxOR thallium flux, duplicate | shares compounds with KCNQ2 pot | parental CHO-K1 cells, FluxOR thallium flux fluorescence; zero = vehicle mean+3SD, 100% = vehicle-minus-blank window | activity increase over 3SD of controls, % at 10 µM | 43% of 1,200 active;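 active means signal rise of at least 3 SD above the untreated control mean, in both duplicate wells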;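 further: counter screen of KCNQ2 potentiator hits so any rise reflects channel-independent effects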
KCNQ1 pot spec: human KCNQ1 channel potentiation off-target, confirmation, selectivity assay for KCNQ2 potentiator project, cell-based, CHO, FluxOR thallium flux. shares compounds with KCNQ2 pot. activation over 3SD threshold, % at 10 µM. CHO KCNQ1 stable, FluxOR thallium flux fluorescence; beyond 3SD, as % of vehicle-control signal. 28% of 1,200 active;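 active means fluorescence ratio rise of at least 3 SD of vehicle wells above their mean, in both replicate wells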;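 further: 0% = vehicle mean plus 3 SD and 100% = vehicle minus unstimulated blank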
KCNQ2 pot conf: rat KCNQ2 channel potentiators, confirmation, cell-based, CHO, FluxOR thallium flux, duplicate | CHO-KCNQ2 cells, FluxOR thallium flux fluorescence | AID 2287, 2010 | 68% of 1,200 active | potentiation, less the hit threshold, % at 10 µM | shares compounds with KCNQ2 pot;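 active means fluorescence ratio rising 3 SD or more over the vehicle control mean in both replicates, plus primary screen hit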;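 further: peak minus minimum thallium fluorescence divided by baseline after K/Tl stimulus; 0% = vehicle mean plus 3 SD and 100% = vehicle minus unstimulated blank difference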
Kir21 spec: mouse Kir2.1 channel activation off-target, confirmation, selectivity assay for KCNQ2 potentiator project, cell-based, HEK293, FluxOR thallium flux; shares compounds with KCNQ2 pot; HEK293 Kir2.1, FluxOR thallium flux fluorescence; AID 2345, 2010; activity over 3SD threshold, % at 10 µM; 2% of 1,200 active;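 active means fluorescence ratio rise of at least 3 SD above the vehicle-control mean, seen in both replicates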;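 further: 0% = vehicle mean plus 3 SD and 100% = vehicle minus no-stimulus blank window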
KCNQ2 W236L pot: potentiators of retigabine-insensitive KCNQ2 W236L, mechanism study for KCNQ2 potentiator project, cell-based, rat KCNQ2 W236L, CHO, automated patch clamp; shares compounds with KCNQ2 pot; automated patch clamp current; current increase over 3SD of negative controls (%), stronger effect = higher value, % at 25 µM; 10% of 940 active; AID 2558, 2010;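 active means current increase at least 3 SD of the untreated controls above them in both duplicate recordings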
Numbers without * were called inactive.

Results for N#Cc1c(-n2cccc2/C=N/O)sc2c1CCCC2 ?
KCNQ2 inh: inactive; Kir21 confirm: 46.0%*; HEK293 ctr: inactive

What do the screens show for `Nc1cc(N2CCCCC2)c(Cl)cc1[N+](=O)[O-]`?
KCNQ2 pot: 9.2*; KCNQ2 inh: inactive; Kir21 confirm: inactive; HEK293 ctr: inactive; CHO-K1 ctr: 139.2*; KCNQ1 pot spec: -17.4; KCNQ2 pot conf: 45.3*; Kir21 spec: -27.4; KCNQ2 W236L pot: 27.9%*

How did N#C/C(=C/C=C/c1ccccc1)C(=O)Nc1ccccc1 do in these assays?
KCNQ2 inh: inactive

What do the screens show for `CCN1CCN(C(=O)c2cc(COc3ccc(C(C)=O)cc3OC)on2)CC1`?
KCNQ2 pot: 1.01; KCNQ2 inh: inactive

Results for CCc1ccccc1NC(=O)CCc1c(C)nc(SC)nc1C ?
KCNQ2 pot: 0.59; KCNQ2 inh: inactive

Results for Cc1ccccc1OCC(=O)Nc1ccc(S(=O)(=O)N2CCCC2)cc1 ?
KCNQ2 inh: inactive

Results for O=C(NCC(c1cccs1)N1CCOCC1)c1ccccc1NS(=O)(=O)c1cc([N+](=O)[O-])ccc1Cl (stereo not given) ?
KCNQ2 inh: inactive

How did Cc1cc(Cl)c(S(=O)(=O)N2CCSCC2)cc1OCC(=O)NC1CCCCC1 do in these assays?
KCNQ2 pot: 32.3*; KCNQ2 inh: inactive; Kir21 confirm: inactive; HEK293 ctr: 126.0%*; CHO-K1 ctr: 6.8*; KCNQ1 pot spec: -17.3; KCNQ2 pot conf: 121.7*; Kir21 spec: -26.3; KCNQ2 W236L pot: inactive

Results for CC(Oc1ccc(Cl)cc1Cl)C(=O)N(C)c1ccccc1 (stereo not given) ?
KCNQ2 inh: inactive; Kir21 confirm: 50.5%*; HEK293 ctr: inactive

How did CC(C)C1Cc2c(sc3[nH]c(=S)n(Cc4ccccc4)c(=O)c23)CO1 (stereo not given) do in these assays?
KCNQ2 pot: 7.33*; KCNQ2 inh: inactive; Kir21 confirm: inactive; HEK293 ctr: 396.5%*; CHO-K1 ctr: 18.7*; KCNQ1 pot spec: -9.4; KCNQ2 pot conf: 52.2*; Kir21 spec: -13.3; KCNQ2 W236L pot: inactive

How did COc1ccc(CCNC2CCc3ccccc3C2)cc1 (stereo not given) do in these assays?
KCNQ2 pot: 2.77; KCNQ2 inh: inactive; Kir21 confirm: 40.0%*; HEK293 ctr: inactive

What do the screens show for `Brc1ccccc1OCCNCc1ccccc1`?
KCNQ2 inh: inactive

How did CN1CCc2c(n(CC(O)CN(CCO)CCO)c3ccccc23)C1=O (stereo not given) do in these assays?
KCNQ2 pot: 0.46; KCNQ2 inh: inactive

What do the screens show for `CC(Nc1nc(-c2cccc(Br)c2)cs1)c1nc2cc(Cl)c(N3CCCCC3)cc2n1CCOCCO` (stereo not given)?
KCNQ2 inh: inactive

Results for CCc1cc(-c2n[nH]c(C)c2-c2nc(C)cs2)c(O)cc1OC ?
KCNQ2 pot: 2.65; KCNQ2 inh: inactive; Kir21 confirm: 37.0%*; HEK293 ctr: inactive

What do the screens show for `Cc1cc(-c2ccccc2)c2ccc(NC(=O)C(C)(C)C)nc2n1`?
KCNQ2 pot: 0.37; KCNQ2 inh: inactive

How did Cc1ccccc1OC1CCN(C(=O)c2cc(COc3ccccc3)on2)CC1 do in these assays?
KCNQ2 inh: inactive

What do the screens show for `CCOC(=O)CSc1nc(CC)nc2ccccc12`?
KCNQ2 pot: 1.22; KCNQ2 inh: inactive

How did O=S(=O)(NCc1ccc2c(c1)OCO2)c1cccc2cccnc12 do in these assays?
KCNQ2 pot: 13.3*; KCNQ2 inh: inactive; CHO-K1 ctr: 5.4*; KCNQ1 pot spec: -14.8; KCNQ2 pot conf: -28.1; Kir21 spec: -57.8

Results for Cc1ccccc1CN1CCN(CC(=O)NC(C)c2ccccc2)CC1 (stereo not given) ?
KCNQ2 pot: 0.4; KCNQ2 inh: inactive

Results for Cc1cc(C)nc(/N=C(\N)Nc2ccc(C(C)C)cc2)n1 ?
KCNQ2 pot: 5.52*; KCNQ2 inh: inactive; Kir21 confirm: inactive; HEK293 ctr: inactive; CHO-K1 ctr: 99.5*; KCNQ1 pot spec: -15.3; KCNQ2 pot conf: -16.6; Kir21 spec: -41.7

Results for Cc1ccc(Sc2ncccc2C(=O)N(C)Cc2cccs2)c(C)c1 ?
KCNQ2 inh: inactive

Results for OCCC1CN(CC2CC2)CCN1Cc1ccc(F)c(F)c1 (stereo not given) ?
KCNQ2 pot: 0.02; KCNQ2 inh: inactive

How did COc1ccc(N(C(C)C(=O)N2CCC(Cc3ccccc3)CC2)S(C)(=O)=O)cc1 (stereo not given) do in these assays?
KCNQ2 inh: inactive

What do the screens show for `CC(=O)Nc1ccc(CN2CCCC(C(=O)c3cccc(C(F)(F)F)c3)C2)cc1` (stereo not given)?
KCNQ2 inh: inactive

How did COc1ccc(S(=O)(=O)N2CCOC2CNC(=O)C(=O)NCCN2CCOCC2)cc1 (stereo not given) do in these assays?
KCNQ2 inh: inactive

Results for O=C(Nc1ccccc1)/C(=C/c1ccc(F)cc1)NC(=O)c1ccco1 ?
KCNQ2 pot: 0.52; KCNQ2 inh: inactive

What do the screens show for `C[C@H](NC(=O)c1ccc2ccccc2c1)C(=O)N1CCC2(CC1)NCCc1[nH]cnc12`?
KCNQ2 pot: 0.54; KCNQ2 inh: inactive

Results for CC(C)c1nc2sc3c(=O)n(N)cnc3c2c2c1COC(C)(C)C2 ?
KCNQ2 pot: 0.04; KCNQ2 inh: inactive

Results for COc1ccc(C(=O)NC(=S)Nc2ccc(S(N)(=O)=O)cc2)cc1 ?
KCNQ2 pot: 1.6; KCNQ2 inh: inactive
